In the supplement of paper PMC7411054:

Key:
Details in all cases: treatment time: 24 h
[1] = system: WPMY1-ACTB-RAB5A; experiment: lowest phenotypically active concentration; higher = less potent
Summary of the method: (§1)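 Four wells per concentration (0.3, 1, 3 or 9 µM) were treated for 24 h in each of fifteen gene-edited reporter lines from A549, HepG2 and WPMY1 cells, then imaged live. After normalising live-cell features to solvent control wells, deviation was defined as ≥3 of 4 wells lying past the 95th percentile of control Euclidean distances. Reproducibility was defined as a median replicate Pearson correlation above the 95th percentile of non-replicates. Both had to hold for phenotypic activity.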

[2] = system: WPMY1-CANX-COX4; experiment: as above
Summary of the method: as §1

[3] = system: WPMY1-GM130-SQSTM1; experiment: as above
Summary of the method: as §1

[4] = system: WPMY1-TUBA1B-RELA; experiment: as above
Summary of the method: as §1

[5] = system: A549-ACTB-RAB5A; experiment: phenotypically active (imaging signature differs from DMSO and reproducible) at any of 0.3-9 uM (binary (1 = active, 0 = inactive)); higher = active
Summary of the method: as §1

[6] = system: A549-CANX-COX4; experiment: as above
Summary of the method: as §1

[7] = system: A549-GM130-SQSTM1; experiment: as above
Summary of the method: as §1

[8] = system: A549-TUBA1B-RELA; experiment: as above
Summary of the method: as §1

[9] = system: HepG2-ACTB-RAB5A; experiment: as above
Summary of the method: as §1

[10] = system: HepG2-CANX-COX4; experiment: as above
Summary of the method: as §1

[11] = system: HepG2-GM130-SQSTM1; experiment: as above
Summary of the method: as §1

[12] = system: HepG2-TUBA1B-RELA; experiment: as above
Summary of the method: as §1

[13] = system: WPMY1-ACTB-RAB5A; experiment: as above
Summary of the method: as §1

[14] = system: WPMY1-CANX-COX4; experiment: as above
Summary of the method: as §1

[15] = system: WPMY1-GM130-SQSTM1; experiment: as above
Summary of the method: as §1

[16] = system: WPMY1-TUBA1B-RELA; experiment: as above
Summary of the method: as §1

[17] = system: WPMY1-TP53BP1-CLTA; experiment: lowest phenotypically active concentration; higher = less potent
Summary of the method: as §1

[18] = system: A549-TP53BP1-CLTA; experiment: phenotypically active (imaging signature differs from DMSO and reproducible) at any of 0.3-9 uM (binary (1 = active, 0 = inactive)); higher = active
Summary of the method: as §1

[19] = system: HepG2-TP53BP1-CLTA; experiment: as above
Summary of the method: as §1

[20] = system: WPMY1-TP53BP1-CLTA; experiment: as above
Summary of the method: as §1

| Structure (SMILES) | lowest phenotypically active concentration [1] | lowest phenotypically active concentration [2] | lowest phenotypically active concentration [3] | lowest phenotypically active concentration [4] | phenotypically active [5] | phenotypically active [6] | phenotypically active [7] | phenotypically active [8] | phenotypically active [9] | phenotypically active [10] | phenotypically active [11] | phenotypically active [12] | phenotypically active [13] | phenotypically active [14] | phenotypically active [15] | phenotypically active [16] | lowest phenotypically active concentration [17] | phenotypically active [18] | phenotypically active [19] | phenotypically active [20] |
| --- | --- | --- | --- | --- | --- | --- | --- | --- | --- | --- | --- | --- | --- | --- | --- | --- | --- | --- | --- | --- |
| CC(C)C(=O)Nc1ncc(-c2cc(C(F)F)nn2-c2c(Cl)cccc2Cl)s1 | 9 µM | 3 µM | 9 µM | 3 µM | 1 (active) | 0 (inactive) | 0 (inactive) | 0 (inactive) | 1 (active) | 1 (active) | 0 (inactive) | 0 (inactive) | 1 (active) | 1 (active) | 1 (active) | 1 (active) |  |  |  |  |
| C[C@H](CS)C(=O)N1CCC[C@H]1C(=O)O [captopril] |  |  |  |  | 0 (inactive) | 0 (inactive) | 0 (inactive) | 0 (inactive) | 0 (inactive) | 0 (inactive) | 0 (inactive) | 0 (inactive) | 0 (inactive) | 0 (inactive) | 0 (inactive) | 0 (inactive) |  |  |  |  |
| Fc1ccc(Cl)cc1-c1nc(Nc2ccncc2)c2nccnc2n1 |  |  |  |  | 0 (inactive) | 0 (inactive) | 0 (inactive) | 0 (inactive) | 0 (inactive) | 0 (inactive) | 0 (inactive) | 0 (inactive) | 0 (inactive) | 0 (inactive) | 0 (inactive) | 0 (inactive) | 9 µM | 0 (inactive) | 0 (inactive) | 1 (active) |
| C[C@@H](Oc1cc(-c2cnn(C3CCNCC3)c2)cnc1N)c1c(Cl)ccc(F)c1Cl [Crizotinib] |  |  |  |  |  | 1 (active) | 1 (active) |  | 1 (active) | 1 (active) |  | 1 (active) | 1 (active) | 1 (active) | 1 (active) | 1 (active) |  | 1 (active) | 1 (active) | 1 (active) |
| CN1C(=O)CC(c2ccccc2)C1=O (stereo unspecified) [phensuximide] |  |  |  |  |  | 0 (inactive) |  |  | 0 (inactive) | 0 (inactive) | 0 (inactive) | 0 (inactive) | 0 (inactive) | 0 (inactive) | 0 (inactive) | 0 (inactive) |  | 0 (inactive) | 0 (inactive) | 0 (inactive) |
| COc1ccc(Cn2ccc3ccc(C(=O)NO)cc32)cc1 |  |  | 3 µM |  | 0 (inactive) | 0 (inactive) | 0 (inactive) | 0 (inactive) | 0 (inactive) | 0 (inactive) | 0 (inactive) | 0 (inactive) | 0 (inactive) | 0 (inactive) | 1 (active) | 0 (inactive) |  | 0 (inactive) | 0 (inactive) | 0 (inactive) |
| COc1ccc2c3c(c(=O)n(C)c2c1OC)C=CC(C)(C)O3 [Veprisine] |  |  | 9 µM |  | 0 (inactive) | 0 (inactive) | 0 (inactive) | 0 (inactive) | 0 (inactive) | 0 (inactive) | 0 (inactive) | 0 (inactive) | 0 (inactive) | 0 (inactive) | 1 (active) | 0 (inactive) | 9 µM | 0 (inactive) | 0 (inactive) | 1 (active) |
| CNC(=O)c1c(-c2ccc(F)cc2)oc2cc(N(CCO)S(C)(=O)=O)c(C3CC3)cc12 [nesbuvir] |  |  |  |  |  | 0 (inactive) |  |  | 0 (inactive) | 0 (inactive) | 0 (inactive) | 0 (inactive) | 0 (inactive) | 0 (inactive) | 0 (inactive) | 0 (inactive) |  | 0 (inactive) | 0 (inactive) | 0 (inactive) |
| CCC1(c2ccccc2)NC(=O)N(C)C1=O (stereo unspecified) [Mephenytoin] |  |  |  |  |  | 0 (inactive) |  |  | 0 (inactive) | 0 (inactive) | 0 (inactive) | 0 (inactive) | 0 (inactive) | 0 (inactive) | 0 (inactive) | 0 (inactive) |  | 0 (inactive) | 0 (inactive) | 0 (inactive) |
| CC(CCc1ccccc1)NCC(O)c1ccc(O)c(C(N)=O)c1 (stereo unspecified) [labetalol] |  |  |  |  |  | 0 (inactive) |  |  | 0 (inactive) | 0 (inactive) | 0 (inactive) | 0 (inactive) | 0 (inactive) | 0 (inactive) | 0 (inactive) | 0 (inactive) |  | 0 (inactive) | 0 (inactive) | 0 (inactive) |
| CN(C)CCCC1(c2ccc(F)cc2)OCc2cc(C#N)ccc21 (stereo unspecified) [citalopram] |  |  | 9 µM |  | 0 (inactive) | 0 (inactive) | 0 (inactive) | 0 (inactive) | 0 (inactive) | 0 (inactive) | 0 (inactive) | 0 (inactive) | 0 (inactive) | 0 (inactive) | 1 (active) | 0 (inactive) |  | 0 (inactive) | 0 (inactive) | 0 (inactive) |
| O=c1c(O)c(-c2ccc(O)c(O)c2)oc2cc(O)cc(O)c12 [Quercetin] |  |  | 9 µM |  | 0 (inactive) | 0 (inactive) | 0 (inactive) | 0 (inactive) | 0 (inactive) | 0 (inactive) | 0 (inactive) | 0 (inactive) | 0 (inactive) | 0 (inactive) | 1 (active) | 0 (inactive) |  | 0 (inactive) | 0 (inactive) | 0 (inactive) |
| CCN(CC)CCOC(=O)C1(C2CCCCC2)CCCCC1 [dicycloverine] |  |  |  |  |  | 0 (inactive) |  |  | 0 (inactive) | 0 (inactive) | 0 (inactive) | 0 (inactive) | 0 (inactive) | 0 (inactive) | 0 (inactive) | 0 (inactive) |  | 0 (inactive) | 0 (inactive) | 0 (inactive) |
